In PubChem BioAssay AID463190 (Sanford-Burnham Center for Chemical Genomics, 2010) one finds inhibition data, which are given here for 62 compounds.

In all, about 330,000 compounds went through this assay and about 7,300 (2.2%) were called active.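 Rule for the calls: active = inhibition of at least 40%; inactive = the rest.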 This excerpt belongs to a sample that is enriched for actives.

The test can be described thus: growth inhibitors of tim10-1 mutant yeast, primary screen, luminescence, uHTS (AID 463190).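 Note: mutant grown at 25 °C; 0% = DMSO wells with yeast and 100% = wells holding no yeast.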 To be noted: S. cerevisiae tim10-1 ts strain growth, BacTiter-Glo, 24 h; at 20 µM; stronger effect = higher value.
With `O=C1[C@@H](c2ccccc2)[C@@H](c2ccccc2)N1c1cccnc1`, the inhibition (usually the relative decrease from the control value, in per cent) is 66.6% (active). The same measure for `COc1ccccc1OCC(=O)O/N=C(\N)c1ccccn1`: 22.7% (inactive); for `COc1ccc(-c2c(C#Cc3ccsc3)c3cc(-c4ccc(CN5CCOCC5)cc4)ccc3n2C)cc1`: 15.1% (inactive). `CCOC(=O)/C(N=Nc1cc(C(=O)O)cc(C(=O)O)c1)=C(\O)CCl`: the inhibition is 11% (inactive).

As to `CCOC(=O)c1[nH]c2c(c1-c1ccccc1)C(=O)CC(c1ccc(Cl)cc1)C2` (configuration not stated), the inhibition was 11.7% (inactive). The result for `C=CCn1c(SCC(=O)NC)nnc1C12CC3CC(CC(C3)C1)C2` reads 11.2% (inactive); that for `CC(CNS(=O)(=O)c1ccc(Br)cc1)CN(C)C` (configuration not stated), 6.17% (inactive). With `Cc1nc(/N=C(\N)NC(=O)NC2CCCCC2)nc2ccccc12`, the inhibition is -11.5% (inactive). The result for `COc1ccc(CCNC(=O)C2CCCN(S(=O)(=O)c3ccc(OC)cc3)C2)cc1` (configuration not stated) reads 1.05% (inactive). The result for `C[C@@H](NC(=O)[C@@H]1Cc2ccccc2CN1)C(=O)NC1CCCC1` reads 5.23% (inactive).

With `Cc1cc(C)n(S(=O)(=O)c2cccc([N+](=O)[O-])c2)n1`, the inhibition was 12.8% (inactive). Consider `O=C1COc2ccc(S(=O)(=O)Nc3ccc(OC(F)(F)F)cc3)cc2N1`, for which the inhibition is 18.6% (inactive). The same measure for `CSCCC1NC(=O)N(CC(=O)Nc2cccc(S(=O)(=O)N3CCCCCC3)c2)C1=O` (configuration not stated): 10.1% (inactive); for `C=CCNC(=O)COC(=O)c1ccccc1C(=O)N(C)C1CCCCC1`: 16.1% (inactive). `CC(C)CN(C(=O)COC(=O)c1ccc(Cl)c(N)c1)c1c(N)n(Cc2ccccc2)c(=O)[nH]c1=O`: the inhibition is 2.64% (inactive). Regarding `Cc1cc(Nc2ccccc2)n(CCC#N)n1`, the inhibition is -11.5% (inactive). The same measure for `Cc1onc(NC(=O)c2ccc([N+](=O)[O-])o2)c1Br`: 42.4% (active); for `O=C(Nc1nnc(CCN2CCCCC2)s1)c1cccc(Cl)c1`: -12.8% (inactive). Regarding `Cc1cccc(NS(=O)(=O)c2cccc(C(=O)NNC(=O)c3ccccc3O)c2)c1`, the inhibition is 21.6% (inactive). The same measure for `O=C(NCc1ccco1)/C(=C/c1cccc([N+](=O)[O-])c1)NC(=O)c1ccco1`: 15.4% (inactive); for `COc1cccc(Cn2cnc3c([N+](=O)[O-])c(C)c(C)cc32)c1`: 41% (active); for `CCCC(C)C(=O)NCc1ccncc1` (configuration not stated): 27.9% (inactive). The result for `COC(=O)c1c(NC(=O)C(=O)N2CCCCC2)sc2c1CC(C)(C)OC2` reads 8.07% (inactive); that for `Cc1nc(-c2ccc(Cl)cc2)sc1C(=O)NN`, -3.83% (inactive); that for `CCOC(=O)N1CCN(C(=O)c2cc3c(-c4ccc(Cl)cc4)nn(C)c3s2)CC1`, 40.4% (active). The result for `Cc1csc(NC(=O)C2=COCCO2)n1` reads 6.44% (inactive); that for `CC[C@H](C)C(=O)N[C@H]1CCCN1C(=O)/C=C/c1ccccc1`, -0.774% (inactive). For the compound `CC(C)(C)NC(=O)NC(=O)COC(=O)CCC1CCCCC1`, the inhibition was 40.3% (active). The same measure for `CCCCCCC(O)(CCN1CCCCC1)c1ccccc1` (configuration not stated): 7.54% (inactive); for `COc1ccc(CN(C)C(C)C(=O)NC2CCCc3ccccc32)cc1` (configuration not stated): 23.2% (inactive). With `O=C(Oc1ccc(-c2nc(-c3ccccn3)no2)cc1)c1ccccc1`, the inhibition was 51.2% (active). The result for `O=C(NCc1ccccc1Cl)C1CCCO1` (configuration not stated) reads 0.911% (inactive); that for `O=C1CCc2cc(S(=O)(=O)Nc3ccc(C(F)(F)F)cc3)cc3c2N1CC3`, 4.21% (inactive). The same measure for `Cc1ccc2c(c1)C1CN(C)CCC1N2S(=O)(=O)c1cccc(F)c1` (configuration not stated): 3.83% (inactive).

`CCOc1cccc(=O)c2c(C)n(CC3CCCO3)c(C)c12` (configuration not stated): the inhibition was 1.25% (inactive). The same measure for `O=[N+]([O-])c1c(NCCO)cc(Sc2nc3ccccc3s2)c2nonc12`: 42.6% (active); for `CCCc1cc(=O)[nH]c(SCc2cc(=O)oc3c(C)c(C)ccc23)n1`: 10.3% (inactive). The result for `Cc1cccc(NC(=S)N2CCC(c3nc4ccccc4s3)CC2)c1` reads 47% (active); that for `O=C(NCc1ccccc1Cl)C1CCC(CNc2c(N3CCCCC3)c(=O)c2=O)CC1` (configuration not stated), -8.66% (inactive); that for `CCOC(=O)c1c(Cc2ccc(Cl)cc2)c[nH]c1C`, 29.9% (inactive). The same measure for `S=c1[nH]nc(-c2ccncc2)n1/N=C/c1ccccc1Cl`: 13.5% (inactive); for `CCOP(=O)(OCC)C(Nc1cccc(C)c1)c1ccc(F)cc1` (configuration not stated): 20.8% (inactive); for `CSC1=N/C(=C\C=C\c2cccs2)C(=O)S1`: 47.1% (active).

For the compound `Cc1[nH]c2ccccc2c1C(=O)CSCC(=O)O`, the inhibition was 12.6% (inactive).

In the case of `CC(=O)O[C@H]1c2ccccc2-c2ccccc2[C@@H]1OC(C)=O`, the inhibition is 4.4% (inactive). The same measure for `CN(NS(=O)(=O)c1cccs1)c1ncc(C(F)(F)F)cc1Cl`: 15.9% (inactive); for `CCC(C)N(C)C1CCN(C(=S)Nc2ccc(OC)cc2)CC1` (configuration not stated): 2.23% (inactive); for `CCOC(=O)CSc1nc2c(c(=O)n(Cc3ccccc3Cl)c(=O)n2C)n1C`: 47.6% (active). The result for `O=c1nc(N/N=C/c2ccco2)cn[nH]1` reads 17.8% (inactive). In the case of `COc1ccc(-c2oc3ncnc(NCCCO)c3c2-c2ccc(OC)cc2)cc1`, the inhibition was 9.86% (inactive).

For `Cc1ccc(/C=N/NC(=O)CN2CCN(Cc3ccccc3)CC2)s1`, the inhibition is -3.89% (inactive).

As for `Cc1cccc(NC(=O)c2ccc([N+](=O)[O-])o2)c1`, the inhibition was 58% (active). The result for `O=C(NC1(C(F)(F)F)NC(=O)N(Cc2cccnc2)C1=O)c1ccccc1Cl` (configuration not stated) reads 9.72% (inactive); that for `COc1ccc(/C=C/C(=O)Nc2c(C)nn(C)c2C)cc1COc1ccc(Br)cc1`, 29.4% (inactive). The result for `COc1ccc(C(=O)C2CCCN(C(=O)c3ccc(OC)o3)C2)c(C)c1` (configuration not stated) reads 20.5% (inactive). As for `COc1ccc(NC(=O)NCCN2CCN(c3ccc(C)cc3)CC2)c(Cl)c1`, the inhibition was -2.17% (inactive). The same measure for `Cc1cccc(OCC(O)Cn2c(N3CCCCC3)nc3c2c(=O)[nH]c(=O)n3C)c1` (configuration not stated): 12.9% (inactive); for `O=C(CSC(=S)N1CCOCC1)c1cc(Br)cc(Br)c1O`: 50.1% (active); for `N/C(=N\OC(=O)CCn1cccc(C(F)(F)F)c1=O)c1ccc(OC(F)(F)F)cc1`: -0.346% (inactive). Take `CS(=O)(=O)N(CC(=O)Nc1ccc(Cl)c(Cl)c1)C1CCCCC1`: the inhibition was 35.1% (inactive). The same measure for `COc1ccccc1C(=O)NC(=S)Nc1ccccc1N1CCCCC1`: 41.9% (active); for `COc1ccccc1C(=O)NNC(=O)c1ccc(NC(=O)c2ccccc2)cc1`: -9.84% (inactive).
